# Assay results: PubChem BioAssay AID493201 (National Center for Advancing Translational Sciences (NCATS), 2011)
# Results filed as inconclusive are left out. A call without a number means that no potency is given here. Activity calls are given as the source filed them. The call rests on the fitted dose curve; in most records, active means well fitted activation curve with a large enough effect; inconclusive means small, poorly fitted or top-dose-only effect; inactive means no such curve, though single readings can be large or run the other way.
# Assay: qHTS Assay for Identifying a Potential Treatment of Ataxia-Telangiectasia: Secondary assay (no NCS) hit validation;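 further: phosphorylated KAP1 signal as a proxy for ATM-like kinase activity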
# Settings: A-T patient fibroblasts, AlphaLISA, no DNA damage added, 90 min; series mostly up to 76.9 µM
# Procedure, shortened: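 hTERT-immortalized A-T patient fibroblasts (F2112), 500 cells/well, exposed to compounds at up to 76.7 uM final without NCS at 37C. KAP-1 phosphorylation measured by AlphaLISA after lysis and 6 h detection at 25C.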
# Potency means the concentration at half of the fitted maximal effect.
row,SMILES,Potency
1,CCn1c(=NC(=O)CN2C(=O)CCC2=O)sc2c(OC)ccc(OC)c21,0.923 µM (active)
2,COc1cccc(CNCc2ccc(OC)c3ccccc23)c1OC,inactive
3,CCc1ccc(NC(=O)N[C@H](C(=O)O)C(C)CC)cc1 (stereo not given in full),inactive
4,Oc1ccc(-c2nccc(-c3ccc(F)cc3)n2)cc1,5.82 µM (active)
5,CCOC(=O)Cn1c(-c2ccccc2)cc(SC)c(C#N)c1=O,inactive
6,COC(=O)c1ccc2[nH]c3cccc(/C(=C/c4ccccc4)c4ccccc4)c3c2c1,inactive
7,O=C(O)c1ccc(-c2nc3ccccc3s2)o1,inactive
8,CCOC(=O)N1CCN(c2nc(N(c3ccccc3)c3ccccc3)nc(-n3ccnc3)n2)CC1,inactive
9,CC(C)(C)C1CCC2(CC1)SCC(=O)N2c1ccccc1 (stereo not given),inactive
10,COc1cc(/C=N/NC(=O)c2c(C)nc3ccc(Cl)cn23)cc(OC)c1OC,3.68 µM (active)
11,COc1cc(CCC(C)NCc2ccccc2)ccc1O (stereo not given),inactive
12,CCC(=O)NC1=C(Cl)C(=O)C(NC(=O)CC)=C(Cl)C1=O,inactive
13,S=c1[nH]nc(COc2ccccc2)n1/N=C/c1ccccc1Cl,inactive
14,O=C(CNCc1cccs1)Nc1ccc(OC(F)(F)F)cc1,inactive
15,O=C(NC(=O)c1c(F)cccc1F)Nc1ccccc1SC(F)F,inactive
16,O=C(/C(=C/c1ccc(Cl)cc1)c1nc2ccccc2[nH]1)c1cccs1,inactive
17,O=C1CN(C(=O)NCC(=O)N[C@H](C(=O)O)c2ccccc2)c2ccccc2N1,inactive
18,CCOc1ccc(NC2=NCC(=O)N2Cc2cccs2)cc1,inactive

row,SMILES,Potency
1,CCc1ccc(C2c3[nH]c4ccccc4c3CCN2C(=O)c2cc[n+]([O-])cc2)cc1 (stereo not given),inactive
2,C/C(CCC1CC(C)OC1=O)=N\NC(N)=S (stereo not given),inactive
3,COC(=O)c1ccncc1C(=O)Nc1ccc(Oc2ncc(C(F)(F)F)cc2Cl)cc1,inactive
4,CC(C)(CN1CCN(c2ccccc2)CC1)NS(=O)(=O)c1ccccc1,inactive
5,COc1cc(/C=C2\CCOC2=O)cc(OC)c1OC,inactive
6,O=C(Nc1ccc(N2CCCC2)cc1)c1ccc(Cl)cc1Cl,inactive
7,CCc1nnc2n1N=C(c1cccc([N+](=O)[O-])c1)CS2,51.9 µM (active)
8,N#C/C(=C/c1ccc(F)cc1)C(N)=S,inactive
9,c1ccc2c(c1)nc(Nc1ccc(N3CCCCC3)cc1)c1nncn12,inactive
10,CCC(C)NC(=O)c1cn(CCOC)c(=O)c2c1c1ccccc1n2C (stereo not given),inactive
11,COc1ccc(-c2csc(-c3ccc(O)cc3)n2)cc1,inactive
12,O=C(O)c1ccc(/C=C/c2nc3ccccc3c(=O)[nH]2)cc1,inactive
13,CC1=C/C(=C\C=C(C#N)C#N)N(C)c2ccccc21,inactive
14,O=C(c1ccc(F)cc1)N1CCC(c2ccccc2)C1 (stereo not given),inactive
15,CN(C)c1cc(Nc2ccc(O)cc2)c([N+](=O)[O-])c2nonc12,inactive
16,CC(C)C1CC(CCN)(c2ccccc2)CCO1 (stereo not given),inactive
17,c1ccc(CSc2nnc(-c3ccco3)n2Cc2ccco2)cc1,inactive
